The panel holds about 83,000 compounds, 20% with a hit somewhere; the sample as a whole holds those more often.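 Cell lines were cultured in 96-well plates, exposed to a single compound concentration, and assessed for percent growth 48 hours later.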 A number with no mark means an inactive call. Active and inactive are the calls of the source. Rule for the calls: active = growth percent below 10; inactive = the rest.
Columns and labels:
Assay in all cases: NCI-60 one-dose screen, 48 h (100 = growth as untreated, 0 = no growth, -100 = all killed)
NCI-H23 lung = conditions: 10 µM unless noted
NCI-H226 lung = conditions: 10 µM unless noted
NCI-H322M lung = conditions: 10 µM unless noted
HOP-62 NSCLC = conditions: 10 µM unless noted
NCI-H460 lung = conditions: 10 µM unless noted
HOP-92 NSCLC = conditions: 10 µM
NCI-H522 lung = conditions: 10 µM unless noted
A549/ATCC NSCLC = conditions: 10 µM unless noted
786-0 renal = conditions: 10 µM unless noted
COLO 205 colon = conditions: 10 µM unless noted
DU-145 prostate = conditions: 10 µM unless noted
K-562 leukemia = conditions: 10 µM unless noted
MALME-3M melanoma = conditions: 10 µM unless noted
MDA-MB-231 breast = conditions: 10 µM unless noted
SF-268 CNS = conditions: 10 µM unless noted
SF-295 CNS = conditions: 10 µM unless noted
SF-539 CNS = conditions: 10 µM unless noted
UACC-257 melanoma = conditions: 10 µM unless noted
RXF 393 renal = conditions: 10 µM unless noted
M14 melanoma = conditions: 10 µM unless noted

SMILES	growth (NCI-H23 lung)	growth (NCI-H226 lung)	growth (NCI-H322M lung)	growth (HOP-62 NSCLC)	growth (NCI-H460 lung)	growth (HOP-92 NSCLC)	growth (NCI-H522 lung)	growth (A549/ATCC NSCLC)	growth (786-0 renal)	growth (COLO 205 colon)	growth (DU-145 prostate)	growth (K-562 leukemia)	growth (MALME-3M melanoma)	growth (MDA-MB-231 breast)	growth (SF-268 CNS)	growth (SF-295 CNS)	growth (SF-539 CNS)	growth (UACC-257 melanoma)	growth (RXF 393 renal)	growth (M14 melanoma)
Cc1ccc(-c2nnc(SCc3ccc(O)c4ncccc34)o2)cc1	27.9%	45.2%	26.3%	19.7%	2.77% (active)	10.4%	26.6%	24.7%	24.5%	88.2%	28.7%	11.3%	1.77% (active)	41.7%	21.2%	5.77% (active)	14.9%	9.75% (active)		
Cn1ccnc1C(=O)/C=C/c1ccc(CNC(=O)c2c(F)c(F)c(F)c(F)c2F)cc1	52.5%	69.5%	81%	66.5%	7.14% (active)	117%	32.1%	70.4%	28%	102%	17.7%	21.1%	97%	30.3%	29.4%	90.4%	2.82% (active)	77%		
CC/C(=C/c1c(O)cccc1OC)c1ccc2c(OC)cccc2[o+]1	98.9%	99%	101%	101%	103%	110%	93.2%	102%	101%	110%	112%	96.6%	105%	102%	100%	98.5%	98.5%	101%		
N#Cc1cccc(CN2CCC3=C(C2)C(=O)N(Cc2ccc(Cl)cc2)C2=NCCCN23)c1	28.4%	39.9%	48.8%	26%	18.9%	26.1%	14.4%	29%	44.4%	-31% (active)	31.2%	22.5%	46.7%	32.6%	37.1%	7.29% (active)	40.5%	13.8%		
Cc1ccc(NC(=O)c2ccc(CN3CCN(C)CC3)cc2)cc1Oc1ccc(-c2[nH]nc3ncnc(N)c23)cc1	99.6%	98.5%	97.3%	104%	110%	98.3%	89.9%	98.8%	63.7%		106%	9% (active)	68.8%	95.9%	89%	103%	85.9%	98.5%	78.3%	
CN(C)CCNC(=O)c1ccc(-c2nc3ccc4[nH]ncc4c3c3c2COCC3)cc1	-5.76% (active)	9.31% (active)	2.32% (active)	5.23% (active)	6.12% (active)	-24.1% (active)	-46% (active)	38.5%	22.6%	-52.3% (active)	4.89% (active)	8.14% (active)	-24% (active)	-5.19% (active)	-16.2% (active)	3.44% (active)	-53% (active)	22.1%		
O=C(CSc1nnc(-c2ccc(Cl)cc2)n1-c1ccccc1)Nc1ccc(Br)cc1	35.9%	-27.7% (active)	0.91% (active)	-11.9% (active)	5.77% (active)	-37.7% (active)	12.1%		-83% (active)	51.9%	41.2%	40.5%	-3.16% (active)	-29.8% (active)	42.2%	-34.3% (active)	-66.7% (active)	50.3%	-31.6% (active)	
O=C(Nc1cccc(C(F)(F)F)c1)c1cc(-c2ccc(F)cc2F)ccc1O	-4.34% (active)	9.06% (active)	4.46% (active)	12.8%	2.67% (active)	-26.2% (active)	-4.56% (active)		14.9%	75.5%	18.9%	11.1%	-10.2% (active)	3.11% (active)	16.5%	-23.1% (active)	10.4%	-8.74% (active)	-25.9% (active)	
COc1cc(/C=C/C(=O)c2ccc(NC(=O)CSc3nnc(-c4ccc(-c5nc6ccc(Cl)cc6[nH]5)cc4)o3)cc2)cc(OC)c1OC	101%	104%	99.6%	89.8%	98.7%	115%	76.1%	99.5%	109%		94%	60.1%	95.5%	79.1%	91.8%	95.6%	94.2%	88.1%	84.1%	
O=C(O)c1ccc(-n2cc(CNc3cccc(Cl)c3)c(-c3ccc(F)cc3)n2)cc1	101%	112%	103%	101%	98%	105%	92.2%	92.7%	110%	120%	102%	76.4%	82.8%	91.7%	109%	87.6%	96.1%	96.8%		
COC(=O)C(Cc1ccccc1)Nc1nc(NC(Cc2ccccc2)C(=O)OC)nc(N2CCOCC2)n1 (stereo not given)	107%	102%	97.4%	97.3%	107%	119%	91%		100%	105%	112%	91.6%	105%	103%	103%	108%	98%	103%	113%	
COc1ccc(NC2=C(Cl)C(=O)c3nc(C)ccc3C2=O)cc1OC	59%	97.1%	99%	110%	100%	112%	78.8%	107%	99%		93%	7.18% (active)	94.5%	73%	84.7%	104%	103%	91%		
CCOC(=O)C(=O)CC(=O)N1C(=S)NC(=O)C1CC(C)C (stereo not given)	88.3%	99.1%	96.8%	101%	110%	99.6%	100%	103%	96.1%	107%	108%	107%	101%	101%	94.8%	102%	96.1%	102%		
Cc1ccc(NC(=S)NNC(=S)Nc2ccc(C)cc2)cc1	95.2%	103%	96.7%	97.8%	112%	93.1%	93.4%	105%	89.6%	115%	106%	96.6%	103%	106%	108%	102%	110%	117%		
C=CCn1c(SCC(=O)Nc2ccc(C(=O)/C=C/c3cccc([N+](=O)[O-])c3)cc2)nnc1-c1c[nH]c2ccccc12	94.1%	74.2%	91.2%	106%	102%	101%	78.9%	93.9%	106%	110%	97%		86.6%	85.2%	84%	91%	96.4%	103%		
CC1(C)CC[C@]23CC[C@]4(C)[C@H](CC[C@@H]5[C@@]6(C)CCCN(CO)C(C)(C)[C@@H]6CC[C@]54C)[C@H]2[C@H]1OC3	86.4%	94.8%	71.9%	98.9%	1.75% (active)	77.5%	94.9%	76.8%	83.8%	0.57% (active)	50.7%	2.86% (active)	101%	65.9%	97.5%	112%	84.6%	110%		
COc1ccc(S(=O)(=O)NCCCNc2nccc(-c3cn(C(C)(C)C)nc3-c3ccc(Cl)c(OC)c3)n2)cc1	87.7%	73.6%	82.5%	63.3%	84.9%	69.4%		64.4%	79.7%	105%	72.3%	59.7%	92.7%	43.8%	57.9%	91.2%	89.8%	104%	-0.734% (active)	92.8%

Reference: PubChem BioAssay (NCI)
